The panel holds about 79,000 compounds, 15% with a hit somewhere; the sample as a whole holds those more often. Cut-off read from the data, not from the text of the source: active = growth inhibition above about 70%; inactive = the rest.
Columns and labels:
[1] = NCI Yeast Anticancer Drug Screen. Data for the rad50 strain (AID 155);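 note: 0% = growth of vehicle-only cultures of the same strain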; settings: S. cerevisiae rad50 strain growth inhibition; at 50.0 µM; active compounds read high
Procedure, shortened: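 Growth of the mutant yeast was measured after compound exposure and referenced to vehicle-treated cultures.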

[2] = NCI Yeast Anticancer Drug Screen. Data for the mec2-1 strain (AID 157); settings: S. cerevisiae mec2-1 strain, at 50.0 µM, active compounds read high
Procedure, shortened: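 Test agents were screened against the mec2-1 yeast strain, with defined DNA repair or cell cycle alteration. Growth was scored as inhibition against vehicle-only controls.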

[3] = NCI Yeast Anticancer Drug Screen. Data for the sgs1 mgt1 strain (AID 161);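 note: 0% = growth of cultures given vehicle only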; settings: S. cerevisiae sgs1 mgt1 strain, at 50.0 µM, active compounds read high
Procedure, shortened: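 Mutant yeast exposed to compound; growth scored against vehicle-only wells.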

[4] = NCI Yeast Anticancer Drug Screen. Data for the cln2 rad14 strain (AID 165);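 note: 0% = growth equal to vehicle treated cultures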; settings: S. cerevisiae cln2 rad14 strain, at 50.0 µM, active compounds read high
Procedure, shortened: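 Growth of compound-exposed yeast (cln2 rad14 genotype) measured and expressed as inhibition relative to vehicle.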

[5] = NCI Yeast Anticancer Drug Screen. Data for the bub3 strain (AID 167); settings: S. cerevisiae bub3 mutant strain, at 50.0 µM, active compounds read high
Procedure, shortened: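 Whole-cell yeast assay. The mutant strain was incubated with compounds, and growth inhibition was determined by comparison with vehicle-treated cells.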

[6] = NCI Yeast Anticancer Drug Screen. Data for the mlh1 rad18 strain (AID 175); settings: S. cerevisiae mlh1 rad18 strain growth inhibition; at 50.0 µM; active compounds read high
Procedure, shortened: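 In this whole-cell yeast screen, a strain with altered DNA damage repair is challenged with compound, and its growth is measured against matched vehicle-treated controls.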

Measured: growth inhibition

CC(C)CCOC(=O)COc1ccc(Cl)cc1Cl
inactive: [1] 6.95% | [2] -13.7% | [3] 3.55% | [4] 19.2% | [5] 18.8% | [6] -17%

NC(CCCCN=Cc1nc(-c2ccccc2)oc1O)C(=O)O (stereo unspecified)
inactive: [1] -33.6% | [2] -52.3% | [3] -50.6% | [4] 21.4% | [5] -27.7% | [6] -47.5%

Cc1nc2c(sc3ccccc3n2C)c2nc3c(sc4ccccc4n3C)c(C)c12
inactive: [1] -3.95% | [2] -4.2% | [3] 1.45% | [4] -24.4% | [5] -2.6% | [6] 15.1%

CC1=Nc2c(C)noc2CC(c2ccccc2O)C1 (stereo unspecified)
inactive: [1] -1.5% | [2] -2.6% | [3] -2.05% | [4] 27.2% | [5] -15.8% | [6] -5.35%

CC(C)=C=CC(C)(C)NS(=O)(=O)NC(C)(C)C=C=C(C)C
inactive: [1] 12.5% | [2] -9.85% | [3] 2.4% | [4] 3.35% | [5] -16.6% | [6] 8.35%

CONCC(=O)c1ccc(SC)cc1
inactive: [1] -18.4% | [2] 0.6% | [3] -13.8% | [4] -21.8% | [5] -9.7% | [6] 0%

CC12CCC(C/C1=N\N=C(N)N)C2(C)C (stereo unspecified)
inactive: [1] 7.55% | [2] -4% | [3] -2.2% | [4] -36.9% | [5] -5.05% | [6] 6.2%

N#Cc1cc([N+](=O)[O-])ccc1NC(=O)C(=O)Nn1c(=S)[nH]c2ccccc2c1=O
inactive: [1] -2.25% | [2] -2.6% | [3] -34.5% | [4] 14.6% | [5] 10.3% | [6] 5.9%

CCCCCC(C)(O)CC(C)(C)C (stereo unspecified)
inactive: [1] -3.15% | [2] 5.75% | [3] 0.55% | [4] -7.95% | [5] 2.2% | [6] 34.8%

O=c1[nH]c(-c2ccccc2)nc2[nH]ncc12
inactive: [1] -3.2% | [2] -11.3% | [3] 23.1% | [4] 9.45% | [5] -7.4% | [6] 6.15%

Cc1cccc2c1NC(=O)C2=O
inactive: [1] 21.6% | [2] 8.4% | [3] -2.8% | [4] 15.7% | [5] -0.65% | [6] 13.5%

COc1cc2nncc(SCc3ccc(Cl)cc3)c2cc1OC
inactive: [1] -1% | [2] 4.2% | [3] -0.55% | [4] -11% | [5] 15.5% | [6] 4.05%

N#CCCCO
inactive: [1] -1.25% | [2] 11.6% | [3] 7.45% | [4] -4.55% | [5] 0.3% | [6] -11.8%

COC1OC2COC1(OCc1ccccc1)C1OC(C)(C)OC21 (stereo unspecified)
inactive: [1] -23.8% | [2] -5.85% | [3] -29.9% | [4] -0.8% | [5] -26.2% | [6] 5.35%

Cc1ccc(N2C(=O)ON(c3ccccc3)C2c2ccccc2)cc1 (stereo unspecified)
inactive: [1] 3.6% | [2] -5.8% | [3] -4.45% | [4] 5.9% | [5] 12.4% | [6] -15.9%

Cc1cc(C)n(-c2nnc(-n3nc(C)cc3C)c3ccccc23)n1
inactive: [1] -12.4% | [2] -1.75% | [3] -21.6% | [4] -5.45% | [5] -5.5% | [6] -3.9%

NNc1ccc(C(=O)O)cc1
inactive: [1] -3.6% | [2] 12.1% | [3] -2.1% | [4] 11% | [5] -2.35% | [6] -4.9%

O=C(O)/C=C/c1ccccc1C(=O)O
inactive: [1] 11.3% | [2] -4.3% | [3] 4.05% | [4] -13.2% | [5] -11.4% | [6] 6.05%

CCC1CN2CCc3cc(OC)c(OC)cc3C2CC1(O)C#N (stereo unspecified)
inactive: [1] 9.9% | [2] 18.9% | [3] -5.9% | [4] 0.6% | [5] 12.8% | [6] 39%

COC(=O)[C@@H]1Cc2ccc(OC)c(c2)OCCC(=O)N1
inactive: [1] -37% | [2] 0% | [3] 21.7% | [4] -2.95% | [5] -13% | [6] -12.2%

CC(C)(C)NC(=O)NCc1ccc(Cl)cc1
inactive: [1] -0.5% | [2] -16.1% | [3] -12.1% | [4] -29.6% | [5] 1% | [6] -9.8%
